Hits are enriched below; roughly 17% of the tested compounds scored in any of these assays.
DT40 TDP1 no CPT: qHTS for Inhibitors of human tyrosyl-DNA phosphodiesterase 1 (TDP1): qHTS in cells in absence of CPT | DT40 Tdp1-/- hTDP1 cells, no CPT, ATP luminescence, 48 h | Potency, µM (highest dose often 46.2 µM), usual class: inhibitors | 15% of 420,000 active | AID 686978, 2013; note: nearly all actives have a fitted effect of over 55% in size
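Growth kinetics read by CellTiter-Glo luminescence after ≥48 hr at 37 °C. Cells: DT40 Tdp1-/- stably carrying human TDP1, 400 per well, compound exposure in the absence of CPT (DMSO vehicle).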
TGFb SMAD3 inh: qHTS for Inhibitors of TGF-b | HepG2 CAGA-GFP TGF-b/SMAD3 reporter, GFP fluorescence, 18 h; TGF-beta stimulated, 500 pg/mL final | Potency, µM (top dose mostly 46.1 µM), hits mostly inhibitors | 1.2% of 410,000 active | AID 588855, 2011; note: nearly all actives have a fitted effect of over 65% in size
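Using HEPG2 CAGA-GFP reporter cells at 1000 cells/well, we pinned test compounds, stimulated with recombinant TGF-beta (500 pg/mL final) and measured total well GFP after 18 h.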
HT1080-NT tox: qHTS for induction of synthetic lethality in tumor cells producing 2HG: qHTS for the HT-1080-NT fibrosarcoma cell line. HT-1080-NT fibrosarcoma viability, CellTiter-Glo ATP luminescence, 48 h. Potency, µM (highest dose often 46.1 µM), actives largely listed as cytotoxic. 1.6% of 360,000 active;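 note: NT is the 2HG producing partner of a matched IDH1 knockdown line; nearly all actives have a fitted effect of over 55% in size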
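HT-1080-NT fibrosarcoma cells (2HG-overproducing), 750 cells/well in RPMI with 5% FBS, dosed after 2 h and incubated 48 h at 37C. CellTiter-Glo luminescence normalized to DMSO and no-cell wells; concentration-response curves fitted and classed.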
HepG2 viability: qHTS for Inhibitors of TGF-b: Cytotox Counterscreen. HepG2 CAGA-GFP viability, ATP luminescence, 18 h. Potency, µM (highest dose often 46.1 µM), actives largely listed as cytotoxic. 0.76% of 410,000 active
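CellTiter-Glo luminescence gave cytotoxicity after 18 hours at 37 degrees C. The cells were HepG2 CAGA-GFP in 1% FBS DMEM, stimulated with 500 pg/mL TGF-beta after compound addition. %Activity was normalised to no-cell wells (complete cell-killing) and DMSO (no toxicity), and curves were fitted and classified.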
TDP1 cell CPT: qHTS for Inhibitors of human tyrosyl-DNA phosphodiesterase 1 (TDP1): qHTS in cells in presence of CPT | chicken DT40 Tdp1-/-;hTDP1 cells + 20 nM CPT, ATP luminescence, 48 h | Potency, µM (titrated, usually from 46.2 µM), hits mostly inhibitors | 12% of 420,000 active; note: nearly all actives have a fitted effect of over 55% in size
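Chicken DT40 Tdp1-/- cells stably complemented with human TDP1 were seeded at 400 cells/well in medium containing 20 nM camptothecin, exposed to pin-transferred compounds, and grown at 37 °C for at least 48 hr. Viability was read as ATP luminescence.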
HT1080 IDH1KD tx: qHTS for induction of synthetic lethality in tumor cells producing 2HG: qHTS for the HT-1080-IDH1KD cell line; HT-1080 IDH1 knockdown viability, ATP luminescence, 48 h; 2% of 360,000 active; Potency, µM (titrated, usually from 46.1 µM), most hits filed as cytotoxic; AID 686971, 2013
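In this qHTS, HT-1080 cells depleted of IDH1 are exposed for 48 h at 37 °C to compound titrations. Toxicity is scored from CellTiter-Glo luminescence, with DMSO as full viability and medium alone as none.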
Numbers stand for hits; - = inactive; ? = inconclusive; . = no result shown. Calls come from the whole dose curve; as a rule, active = well fitted curve in the direction sought with a large enough effect; inconclusive = small, poorly fitted or top-dose-only effect, or another doubt; inactive = no such curve, though single readings can be large; an effect the other way counts as inactive or inconclusive.

SMILES	DT40 TDP1 no CPT	TGFb SMAD3 inh	HT1080-NT tox	HepG2 viability	TDP1 cell CPT	HT1080 IDH1KD tx
COc1ccc(C(=O)C2CCCN(Cc3cnc(N4CCOCC4)s3)C2)c(OC)c1 (centres undefined)	16.4µM	?	-	-	-	-
NS(=O)(=O)c1ccc(F)c(C(=O)O)c1	-	-	-	-	-	-
CCOC(=O)c1sc(NC(=S)NC(=O)c2ccccc2Cl)c(C(=O)OCC)c1C	26µM	-	-	-	?	-
C=CCNC(=O)CN1CCC(n2c(C)nc3cc(C(F)(F)F)ccc32)CC1	-	-	-	-	-	-
O=C1c2ccccc2C(O)(c2ccccc2)N1c1ccc([N+](=O)[O-])cc1Cl (centres undefined)	-	?	-	-	-	-
CCOCCCNC(=O)c1ccc(Cn2c(=S)[nH]c3c([nH]c4ccc(OC)cc43)c2=O)cc1	-	-	-	-	-	-
CC(C)(C)n1nnnc1C(c1cccc(C#N)c1)N1CCN2CCCC2C1 (centres undefined)	-	-	-	-	-	-
O=C(COC(=O)c1cccc(NC(=O)c2ccc(Br)cc2)c1)c1ccc(Cl)cc1	?	-	.	-	?	.
Oc1ccc(C[C@H]2CN([C@@H](Cc3ccccc3)CN3CCC[C@@H]3CN3C(=S)NC[C@@H]3Cc3ccccc3)C(=S)N2CC2CCCCC2)cc1	26µM	13µM	23µM	-	?	?
CCCC(=O)N1CCN(c2ccc([N+](=O)[O-])cc2Cl)CC1	?	-	-	-	?	-
COc1ccc(C2=NS(=O)(=O)N(C)C(C(=O)Nc3cc(OC)c(OC)c(OC)c3)=C2)cc1	15µM	-	-	-	12µM	-
Cc1noc(-c2ccc(N(C)Cc3ccccc3)c([N+](=O)[O-])c2)n1	16µM	?	.	-	21µM	.
Cc1ccc(C(CCNC(C)c2cccs2)c2ccco2)cc1 (centres undefined)	18µM	?	?	-	?	?
CCCCNC(=O)c1onc(CSc2ccc(F)c(F)c2)c1C(=O)NCCCC	?	?	-	-	16µM	-
COc1cccc(CN(C)C(=O)CSCC(=O)Nc2ccc(C)cc2)c1OC	12µM	-	-	-	?	-
CC(=O)N1N=C2c3ccccc3CCC2C1c1ccc(F)cc1 (centres undefined)	?	?	?	-	-	21µM
CN(C)c1nnnn1-c1cccc(Oc2ncc(C(F)(F)F)cc2Cl)c1	-	-	-	-	-	-
CC(=O)Nc1ccc(/C(C)=N/Nc2nc(N3CCOCC3)nc(N3CCOCC3)n2)cc1	15µM	-	-	-	?	-
Cc1ccccc1-c1nc2c3ccccc3nc(=S)n2[nH]1	3.26µM	?	-	-	4.11µM	-
O=C(c1n[nH]c2ccccc12)N1CCN(S(=O)(=O)c2ccc(Cl)cc2)CC1	18.4µM	-	-	-	?	-
CCNc1ncc2nc(C)c(=O)n(Cc3cccc(OC)c3)c2n1	?	.	.	.	-	.
COc1cc(/C=C/C(=O)N(Cc2ccccc2)c2ccccn2)cc(OC)c1OC	29µM	-	-	-	?	-
COc1ccc(-c2cn[nH]c2-c2ccc(OCC(=O)NN)cc2O)cc1	-	-	-	-	-	-
COc1ccc(N(C)S(=O)(=O)c2cccc(C(=O)NC3CCCCCC3)c2)cc1	?	-	-	-	-	?
Cc1ccccc1C(=O)N1CCC(C(=O)NN2C(=O)NC3(CCC(C)CC3)C2=O)CC1 (centres undefined)	-	-	-	-	-	-
COc1ccc(C(CNC(=O)c2ccc(-c3ccccc3)cc2)N(C)C)cc1OC (centres undefined)	?	-	18.4µM	-	?	20.6µM
Cc1cccc(N(CC(=O)NC(C)C)C(=O)CCC(=O)Nc2nccs2)c1	-	-	-	-	-	-
CCN(CC)c1ccc(-c2nc(-c3ccco3)no2)cc1[N+](=O)[O-]	26µM	-	.	-	?	.
Cc1nc(NCCCn2ccnc2)c2ccccc2n1	?	-	-	-	-	-

High-throughput results from PubChem.
